For some assays here: Measured potencies and affinities stand elsewhere. The source made the active and inactive calls. Unless noted, the rule behind the calls is not given here.
Tests used:
[1] = antimalarial activity against Dd2 strain (AID 2302;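 active = growth inhibition above 50% at the single 2 µM test dose, taken to imply half-maximal potency below 2 µM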;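 note: 0% = DMSO untreated growth and 100% = chloroquine plus artemisinin killed control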); conditions: P. falciparum Dd2 in RBCs, LDH growth readout, 72 h; at 2 µM; stronger effect = higher value
[2] = HepG2 cytotoxicity, primary screen, cytotoxicity control for P. falciparum antimalarial project, cell-based, ATP luminescence (AID 2303;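 active = inhibition above 50%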;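 note: 0% = DMSO wells and 100% = digitonin-killed cells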); conditions: HepG2 viability, 24-48 h, at 10 µM, stronger effect = higher value
[3] = target: L-lactate dehydrogenase (Plasmodium falciparum (isolate CDC / Honduras)) (UniProt Q27743); test: PfLDH activity inhibition – cell lysate, 3D7 strain, counter-screen for P. falciparum growth inhibition project (AID 2304);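 note: 0% = vehicle and 100% = reference inhibitor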; conditions: P. falciparum 3D7 crude extract, LDH APAD/NBT absorbance; at 2 µM; stronger effect = higher value
L-lactate dehydrogenase (Plasmodium falciparum (isolate CDC / Honduras)), sequence (Q27743 whole entry, looked up): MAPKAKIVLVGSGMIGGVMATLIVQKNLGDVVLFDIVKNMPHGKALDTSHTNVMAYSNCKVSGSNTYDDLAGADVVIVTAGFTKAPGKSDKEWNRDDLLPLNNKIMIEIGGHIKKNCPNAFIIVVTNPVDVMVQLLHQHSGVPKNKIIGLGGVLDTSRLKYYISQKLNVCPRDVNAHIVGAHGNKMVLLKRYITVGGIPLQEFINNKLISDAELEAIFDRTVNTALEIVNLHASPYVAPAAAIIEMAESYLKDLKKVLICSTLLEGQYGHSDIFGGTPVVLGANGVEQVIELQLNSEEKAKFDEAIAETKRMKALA

[4] = inhibition of 3D7 malaria parasite growth – strain 3D7 (AID 2306);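 note: 0% = DMSO wells and 100% = chloroquine plus artemisinin control wells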; conditions: P. falciparum 3D7 erythrocytic growth, LDH absorbance, 72 h; at 2 µM; stronger effect = higher value
[5] = target: Calcium-dependent protein kinase 1 (Plasmodium falciparum (isolate 3D7)) (UniProt P62344); test: PfCDPK1 kinase inhibitors, biochemical, TCAMS library (AID 1159585; cut-off not given, nearly all actives have IC50 up to about 0.98 µM;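 note: inhibitors leave more ATP so luminescence rises with inhibition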); conditions: recombinant PfCDPK1, Kinase-Glo ATP depletion luminescence
Calcium-dependent protein kinase 1 (Plasmodium falciparum (isolate 3D7)), sequence (P62344 whole entry, looked up): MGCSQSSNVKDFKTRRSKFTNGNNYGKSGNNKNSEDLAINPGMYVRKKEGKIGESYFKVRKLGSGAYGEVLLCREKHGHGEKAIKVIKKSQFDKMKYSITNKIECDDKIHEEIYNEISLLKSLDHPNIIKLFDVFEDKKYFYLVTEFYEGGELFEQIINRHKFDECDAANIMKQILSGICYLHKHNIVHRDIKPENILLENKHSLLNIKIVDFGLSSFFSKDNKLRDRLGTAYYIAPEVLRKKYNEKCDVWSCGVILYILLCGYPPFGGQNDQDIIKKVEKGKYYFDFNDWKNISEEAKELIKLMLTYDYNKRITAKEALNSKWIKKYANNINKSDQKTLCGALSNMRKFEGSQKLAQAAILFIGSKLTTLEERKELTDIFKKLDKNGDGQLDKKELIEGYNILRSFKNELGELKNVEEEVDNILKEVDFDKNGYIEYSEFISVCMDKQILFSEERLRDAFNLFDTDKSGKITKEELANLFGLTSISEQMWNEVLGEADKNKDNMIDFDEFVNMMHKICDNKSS

[6] = target: Plasmodium falciparum protein kinase 6 (PK6, PF3D7_1337100) (UniProt Q8IDW1); test: PfPK6 kinase inhibitors, biochemical, TCAMS library (AID 1159586); conditions: recombinant PfPK6, Kinase-Glo ATP depletion luminescence
Plasmodium falciparum protein kinase 6 (PK6, PF3D7_1337100), sequence (Q8IDW1 1-305): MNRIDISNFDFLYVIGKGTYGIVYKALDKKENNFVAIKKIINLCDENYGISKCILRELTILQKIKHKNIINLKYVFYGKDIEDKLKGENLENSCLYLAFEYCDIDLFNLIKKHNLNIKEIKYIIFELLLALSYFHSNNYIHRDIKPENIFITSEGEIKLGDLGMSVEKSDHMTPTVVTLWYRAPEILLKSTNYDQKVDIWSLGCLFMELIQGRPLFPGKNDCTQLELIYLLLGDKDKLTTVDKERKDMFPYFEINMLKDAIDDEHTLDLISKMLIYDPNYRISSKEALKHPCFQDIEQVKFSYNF

[7] = target: Protein kinase 7 (PK7), Plasmodium falciparum 3D7 (PF3D7_0213400) (UniProt Q7YTF7); test: inhibition of Plasmodium PK7 catalytic activity – biochemical, TCAMS antimalarial set, Kinase-Glo luminescence (AID 1159587); conditions: recombinant PfPK7, Kinase-Glo ATP depletion luminescence
Protein kinase 7 (PK7), Plasmodium falciparum 3D7 (PF3D7_0213400), sequence (Q7YTF7 1-343): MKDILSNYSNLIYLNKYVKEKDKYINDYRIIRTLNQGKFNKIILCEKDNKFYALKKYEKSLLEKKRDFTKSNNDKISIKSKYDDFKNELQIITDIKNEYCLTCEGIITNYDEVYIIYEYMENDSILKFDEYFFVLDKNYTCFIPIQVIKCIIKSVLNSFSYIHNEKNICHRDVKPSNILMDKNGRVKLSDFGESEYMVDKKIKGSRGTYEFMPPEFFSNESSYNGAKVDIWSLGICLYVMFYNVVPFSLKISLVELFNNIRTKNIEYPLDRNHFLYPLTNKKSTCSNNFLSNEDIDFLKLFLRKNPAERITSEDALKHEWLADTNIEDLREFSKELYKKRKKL

[8] = target: Calcium-dependent protein kinase 4 (Plasmodium falciparum (isolate 3D7)) (UniProt Q8IBS5); test: PfCDPK4 kinase inhibitors, biochemical, TCAMS library (AID 1159588; cut-off not given, nearly all actives have IC50 up to about 0.91 µM); conditions: recombinant PfCDPK4, Kinase-Glo ATP depletion luminescence
Calcium-dependent protein kinase 4 (Plasmodium falciparum (isolate 3D7)), sequence (Q8IBS5 whole entry, looked up): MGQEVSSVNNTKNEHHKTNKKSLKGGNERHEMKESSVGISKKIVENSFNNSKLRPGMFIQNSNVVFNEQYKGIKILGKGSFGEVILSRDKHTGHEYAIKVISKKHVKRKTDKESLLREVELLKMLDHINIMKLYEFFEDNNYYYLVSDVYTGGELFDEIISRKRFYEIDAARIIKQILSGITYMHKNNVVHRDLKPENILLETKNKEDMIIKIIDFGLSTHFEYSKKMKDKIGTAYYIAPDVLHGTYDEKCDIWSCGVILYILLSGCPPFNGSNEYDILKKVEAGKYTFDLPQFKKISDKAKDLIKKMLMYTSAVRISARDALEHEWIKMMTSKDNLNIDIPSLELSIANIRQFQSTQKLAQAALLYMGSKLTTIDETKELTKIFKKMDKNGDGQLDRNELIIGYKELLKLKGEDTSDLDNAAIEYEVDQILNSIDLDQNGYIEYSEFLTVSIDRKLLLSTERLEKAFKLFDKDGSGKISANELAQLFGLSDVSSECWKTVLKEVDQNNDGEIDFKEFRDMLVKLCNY

Cc1cc(NN=Cc2ccccc2F)c2cccc(C)c2n1
inactive: growth inhibition [1] 14% | inhibition [2] 7% | inhibition [3] -2% | outcome [5] | outcome [6] | outcome [7] | outcome [8]
active: growth inhibition [4] 102%

CN(C)c1ccc(C2(c3ccccc3)N=C(N)N(CCCc3ccccc3)C2=O)cc1 (configuration not stated)
inactive: inhibition [2] 4% | inhibition [3] 0% | outcome [5] | outcome [6] | outcome [7] | outcome [8]
active: growth inhibition [1] 97% | growth inhibition [4] 99%

COc1c(C2CCN(CCCCNC(=O)c3ccc(-c4ccc(C#N)cc4)nc3)CC2)ccc2c1CCCC2
inactive: inhibition [3] -2% | outcome [5] | outcome [6] | outcome [7] | outcome [8]
active: growth inhibition [1] 67% | inhibition [2] 54% | growth inhibition [4] 95%

CCNC(=O)c1ccc(-n2nc(C)cc2-c2ccccc2)cc1
inactive: inhibition [2] 11% | inhibition [3] 2% | outcome [5] | outcome [6] | outcome [7] | outcome [8]
active: growth inhibition [1] 54% | growth inhibition [4] 89%

Source: PubChem BioAssay
